Experimental data taken from PubChem BioAssay (NCI).
Compounds without any hit were thinned out: in the full panel of roughly 79,000, 15% have a hit. Cut-off read from the data, not from the text of the source: active = growth inhibition above about 70%; inactive = the rest.

Legend:
[1] = NCI Yeast Anticancer Drug Screen. Data for the rad50 strain (AID 155);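 note: 0% = growth of vehicle-only cultures of the same strain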; details: S. cerevisiae rad50 strain growth inhibition; at 50.0 µM; active compounds read high
Outline: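 A DNA repair-deficient yeast mutant serves as the test organism; compound-induced growth inhibition is calculated against vehicle-treated cells.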

[2] = NCI Yeast Anticancer Drug Screen. Data for the mec2-1 strain (AID 157); details: S. cerevisiae mec2-1 strain, at 50.0 µM, active compounds read high
Outline: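 Growth inhibition is read against vehicle-treated controls after compound exposure of the mec2-1 yeast strain, which is defective in DNA damage repair or cell cycle control.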

[3] = NCI Yeast Anticancer Drug Screen. Data for the sgs1 mgt1 strain (AID 161);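 note: 0% = growth of cultures given vehicle only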; details: S. cerevisiae sgs1 mgt1 strain, at 50.0 µM, active compounds read high
Outline: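 Percent growth inhibition was derived by comparing compound-exposed mutant yeast with vehicle-exposed cultures. The strain carries alterations in DNA damage repair.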

[4] = NCI Yeast Anticancer Drug Screen. Data for the cln2 rad14 strain (AID 165);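 note: 0% = growth equal to vehicle treated cultures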; details: S. cerevisiae cln2 rad14 strain, at 50.0 µM, active compounds read high
Outline: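 Growth inhibition, relative to vehicle-treated controls, is the read-out. The test organism is a yeast strain with defined genetic alterations, cln2 rad14.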

[5] = NCI Yeast Anticancer Drug Screen. Data for the bub3 strain (AID 167); details: S. cerevisiae bub3 mutant strain, at 50.0 µM, active compounds read high
Outline: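 Inhibition values come from growth of compound-treated mutant yeast normalised to vehicle-treated controls.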

[6] = NCI Yeast Anticancer Drug Screen. Data for the mlh1 rad18 strain (AID 175); details: S. cerevisiae mlh1 rad18 strain growth inhibition; at 50.0 µM; active compounds read high
Outline: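 Cells of a genetically altered yeast strain, deficient in DNA damage repair, were treated with compound. Their growth was then compared with that of vehicle-treated cultures to give inhibition.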

Measured: growth inhibition

[N-]=[N+]=NC[C@H]1OCO[C@H](CN=[N+]=[N-])[C@H]2OCCOCCOc3ccccc3OCCOCCO[C@@H]21
inactive: [1] -13.2% | [2] -9.65% | [3] -11.6% | [4] -15.6% | [5] -30.9% | [6] -18.1%

O=C(CCCCl)c1ccc(O)cc1
inactive: [1] -29.4% | [2] -36% | [3] 2.75% | [4] 11.8% | [5] -17.6% | [6] 0.1%

COc1cc(C(=O)NC(=S)Nc2csc(-c3ccc(F)cc3)n2)cc(OC)c1OC
inactive: [1] 14.9% | [2] -12.8% | [3] 8.65% | [4] 16.9% | [5] -0.75% | [6] 11.7%

O=C(NCCNCCO)N/N=C/c1ccccc1
inactive: [1] -0.2% | [2] -34.4% | [3] -15.9% | [4] -7.75% | [5] -39% | [6] -0.65%

CC(=O)NC(Cc1ccccc1)C(=O)NN (stereo not given)
inactive: [1] 7.15% | [2] -8.3% | [3] -11.2% | [4] -0.35% | [5] -6.55% | [6] -22.3%

Cc1ccc(Nc2ncnc3sc(SCc4ccccc4)nc23)cc1
inactive: [1] -34.5% | [2] -20.4% | [3] -24.2% | [4] 3.75% | [5] -24.6% | [6] -28.1%

CCOC(=N)Cc1ccccc1
inactive: [1] 3.7% | [2] 21.1% | [3] 4.6% | [4] -10.8% | [5] 23.4% | [6] -27.9%

C=C(C)CN(CC(=C)C)C(C)=O
inactive: [1] 5.7% | [2] -17.7% | [3] -15.4% | [4] -6.15% | [5] -16.3% | [6] -5.85%

CCCN(CCCC(NC(C)=O)C(=O)NCc1ccccc1)C(=O)NC (stereo not given)
inactive: [1] -11.1% | [2] -18.8% | [3] -28.4% | [4] 1.2% | [5] -4.65% | [6] -45.3%

COc1cc(SC)c(OC)cc1C
inactive: [1] 4.15% | [2] 0.65% | [3] -12.4% | [4] -22.4% | [5] -6% | [6] 4.85%

COC(=O)C(c1ccccc1)C(SCc1ccccc1)c1ccccc1 (stereo not given)
inactive: [1] 2.85% | [2] 1.15% | [3] -18.9% | [4] 0.95% | [5] -7.15% | [6] 4.7%

COc1ccc2cc1Oc1ccc(cc1)C[C@@H]1c3cc(c(OC)cc3CCN1C)Oc1c(OC)c(OC)cc3c1[C@@H](C2)N(C)CC3
inactive: [1] 33% | [2] -20.8% | [3] 18.6% | [4] -2.7% | [5] 21.9% | [6] 31.2%

CC1=CCCC(C)(C)C1/C=C\C(C)=N\Nc1ccc([N+](=O)[O-])cc1[N+](=O)[O-] (stereo not given)
inactive: [1] 0.55% | [2] -3.3% | [3] -12.3% | [4] -33.9% | [5] -0.15% | [6] 6.3%

COc1ccc(S(=O)(=O)N(C)c2ccccc2)cc1
inactive: [1] 2.9% | [2] -56.8% | [3] -20.6% | [4] 13.3% | [5] 19.1% | [6] 3.5%

NC(N)=Nc1nc2ccccc2[nH]1
inactive: [1] 15.9% | [2] -2.85% | [3] 19.4% | [4] -26.4% | [5] 11.7% | [6] 18.1%

Cc1ccc(=O)n(Cc2ccccc2)n1
inactive: [1] -8.25% | [2] -31.9% | [3] -11.8% | [4] 21.1% | [5] -12.2% | [6] 2.75%

CC1OC(OC2CCc3c(O)c4c(c(O)c3C2)C(=O)c2ccccc2C4=O)CC(N)C1O (stereo not given)
inactive: [1] 5.25% | [2] 8.9% | [3] 5.85% | [4] 14.8% | [5] -1.85% | [6] -2.15%

CCCCCCCCCCCCCCCCCCSCCCCCCCCCCCCCCCCCC
inactive: [1] 25.1% | [2] 2.75% | [3] -16.9% | [4] -20.4% | [5] -2.55% | [6] -17.6%

CCOCCOC(=O)c1ccc(C(N)=NC)cc1
inactive: [1] 12.6% | [2] -1.2% | [3] 5.2% | [4] -8.15% | [5] 6.05% | [6] 5.8%

CCCCCCCC(C(=O)O)C(=O)O
inactive: [1] -2.1% | [2] 0.4% | [3] 10.3% | [4] 10.3% | [5] -2.5% | [6] 11.5%
